KB-3-1 tox – KB-3-1 parental cell cytotoxicity; 400,000 tested, 1.4% active; Potency, µM (doses to about 46.1 µM), usual class: cytotoxic; AID 1347075; KB-3-1 viability, CellTiter-Glo ATP luminescence, 72 h; note: % is set by controls: 0 for no effect and ±100 for the full control effect; nearly all actives have a fitted effect of over 60% in size
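Parental KB-3-1 viability, qHTS format: 72 h compound exposure, 37 °C; CellTiter-Glo; media-only wells and DMSO plates as controls; concentration-effect fits on corrected data.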
SW480 rerep – inducers of DNA re-replication in SW480 colon cancer cells; SW480 DNA re-replication, Hoechst DNA content imaging, 48 h; Potency, µM (highest dose often 46.1 µM), for inactives: at the top dose re-replication activation, usual class: activators; 340,000 tested, 1.8% active; note: % of control where 0% means no effect; nearly all actives have a fitted effect of over 55% in size
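Cells (250 per well) received 23 nL compound or DMSO by pin tool and were kept 48 hr at 37 C, 5% CO2. Nuclei were then stained with Hoechst for 40 min and scanned for DNA content.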
RGS4 inh – blocks human RGS4-accelerated GTP hydrolysis; Transcreener GDP fluorescence polarization, RGS4-accelerated GTP hydrolysis; Potency, µM (series often up to 114 µM), inactives show at the highest dose activity change, negative = inhibition, hits mostly inhibitors; 390,000 tested, 0.039% active; AID 504845; note: % is set by controls: 0 for no effect and ±100 for the full control effect; nearly all actives have a fitted effect of over 75% in size
Target sequence (P49798 whole entry, looked up): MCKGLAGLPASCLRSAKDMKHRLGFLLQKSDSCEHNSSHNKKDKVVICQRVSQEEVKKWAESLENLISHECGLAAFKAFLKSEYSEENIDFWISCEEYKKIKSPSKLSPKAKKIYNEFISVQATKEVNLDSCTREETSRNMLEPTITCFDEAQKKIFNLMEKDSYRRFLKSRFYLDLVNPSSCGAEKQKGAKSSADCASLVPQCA
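MLSMR compounds (23 nl, pin-transferred) preincubated 10 min at room temperature with a 500nM (2x) first reagent, then RGS4 at 900nM (2x) plus Transcreener GDP mix added; fluorescence polarization (620/688 nm) read before and after 90 min at 30 °C.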
KB-V1 MDR tox – kills drug-selected multidrug resistant KB-V1 cells. KB-V1 MDR cells viability, CellTiter-Glo, 72 h. Potency, µM (doses to about 46.1 µM), hits mostly cytotoxic. 400,000 tested, 3.4% active. AID 1347076; note: % is set by controls: 0 for no effect and ±100 for the full control effect; nearly all actives have a fitted effect of over 60% in size
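Cells of the MDR subline KB-V1 are plated, dosed with compound at multiple concentrations, and incubated 72 h at 37 degrees C; CellTiter-Glo is then added and luminescence read after 10 min.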
MCF10A rereplic – DNA re-replication induction in MCF 10a cells | 350,000 tested, 2.9% active | Potency, µM (titrated, usually from 46.1 µM), inactives show at the top dose activity, positive = re-replication, hits mostly activators | MCF 10A DNA re-replication, Hoechst nuclear intensity, 48 h | AID 624296; note: % of control where 0% means no effect; nearly all actives have a fitted effect of over 50% in size
TSG101-PTAP inh – blocks PTAP/TSG101 interaction to inhibit HIV-1 budding. Fluorescence polarization, FITC-PTAP peptide / Tsg101 binding. AID 493005. 340,000 tested, under 10 active. Potency, µM (series often up to 115 µM), for inactives: top-dose activity change, negative = inhibition, actives largely listed as inhibitors; active = well fitted inhibition curve with a large enough effect in the main read-out, with a control signal flat, not every such curve was filed as active; inconclusive = small, poorly fitted or top-dose-only effect, or effect the other way, or a change in a side signal; inactive = no such curve, though single readings can be large or run the other way; note: % of control where 0% means no effect
Target sequence (Q99816 whole entry, looked up): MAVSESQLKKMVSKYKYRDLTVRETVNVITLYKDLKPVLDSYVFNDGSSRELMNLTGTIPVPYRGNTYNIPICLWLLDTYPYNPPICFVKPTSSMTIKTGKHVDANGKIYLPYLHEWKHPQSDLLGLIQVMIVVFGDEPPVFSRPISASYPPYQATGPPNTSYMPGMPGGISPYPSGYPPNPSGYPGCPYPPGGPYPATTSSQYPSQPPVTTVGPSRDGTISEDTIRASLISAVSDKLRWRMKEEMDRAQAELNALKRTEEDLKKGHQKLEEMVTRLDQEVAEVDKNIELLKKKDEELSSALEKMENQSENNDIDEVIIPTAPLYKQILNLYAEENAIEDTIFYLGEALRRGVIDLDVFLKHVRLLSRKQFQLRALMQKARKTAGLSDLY
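FP read-out: FITC-PTAP peptide, 50 nM final, binding Tsg101 binding domain, 10 uM final; 20 min, r.t.; 10 mM HEPES pH 7.5, 0.15 M NaCl, 0.01% Tween 20, 3 mM EDTA, 0.1 mM TCEP.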
* marks the source's active call; other numbers are inactive results; i = inactive; ? = inconclusive; · = not tested or not shown; [ ] = another dose, or the depositor's remark. Only some compounds are listed: those with a hit (about 6.6% of all), similar ones and a draw of the others. Unless noted, calls come from the whole dose curve; as a rule, active = well fitted curve in the direction sought with a large enough effect; inconclusive = small, poorly fitted or top-dose-only effect, or another doubt; inactive = no such curve, though single readings can be large; an effect the other way counts as inactive or inconclusive. Potency is the fitted concentration of half-maximal effect.

SMILES	KB-3-1 tox	SW480 rerep	RGS4 inh	KB-V1 MDR tox	MCF10A rereplic	TSG101-PTAP inh
CCOC(=O)C1CCCN(c2cc(C)nc3cc(-c4ccc(Cl)cc4)nn23)C1 (configuration not stated)	i	-3%	-14%[11.4 µM]	i	-1%	-8%
O=C(CSc1ccccc1C(=O)O)NCc1ccccc1	i	-1%	-22%	i	0%	-2%
CCC(Nc1ccc(-c2nc(-c3ccco3)no2)cc1[N+](=O)[O-])c1ccccc1 (configuration not stated)	i	·	6%	i	·	·
Cc1ccc(NC(=S)NNc2ccc([N+](=O)[O-])cc2S(=O)(=O)Nc2ccccc2C(=O)O)cc1C	i	-3%	-53%	i	?	-7%
COC(=O)c1ccc2nc(-c3ccc(OC)c(OC)c3)c(Cc3ccsc3)n2c1	i	·	·	i	·	·
CCc1ccccc1N1C(=O)C2CC=CCC2C1=O (configuration not stated)	i	-1%	-3%	i	0%	0%
CCOC(=O)Cc1csc(NC(=O)Cn2cnc3c2c(=O)n(C)c(=O)n3C)n1	i	4%	?	i	-3%	2%
Cc1cc2c(cc1C)C(c1cccc(F)c1)CC(=O)N2 (configuration not stated)	?	?	-16%	?	15%	1%
CC(Sc1nc(NCc2ccccc2)nc(N(C)C)n1)C(=O)Nc1ccccc1 (configuration not stated)	i	-5%	-34%	i	?	-4%
Cc1ccc(-n2nc(C(=O)N(C)c3ccccc3Cl)c3c4ccccc4n(C)c3c2=O)cc1	i	·	-5%	i	·	·
COc1ccc(CCNC(=O)c2nc(SCc3ccc(F)cc3)ncc2Cl)cc1OC	·	·	15%	·	·	·
Cc1ccc(C)c(S(=O)(=O)NCC(c2ccco2)S(=O)(=O)c2ccc(F)cc2)c1 (configuration not stated)	·	·	-23%	·	·	·
O=C(Nc1ccc(Br)cn1)c1ccc(Cl)s1	?	?	12%	i	?	-2%
CCCCC(=O)NC(c1ccc(N(C)C)cc1)c1ccc2cccnc2c1O (configuration not stated)	?	?	-39%[56.9 µM]	?	?	0%
Cc1ccc(S(=O)(=O)N(CCCO)CC(O)CON=C2c3ccccc3-c3ccccc32)cc1 (configuration not stated)	?	?	33%	?	18µM*	-1%
CC(C)OC(=O)c1ccc(Cn2nnc3sc4c(c3c2=O)CCCC4)cc1	i	·	7%	i	·	·
COc1ccccc1NC(=O)c1c(N=Cc2c(O)ccc3ccccc23)cnn1C	21µM*	?	-34%	?	?	0%
COc1ccc(NCc2nc3ccccc3n2CCOc2ccc(C)cc2)cc1	?	4%	22%	?	21µM*	-9%
Cn1c(/C=C/c2ccc(Br)cc2)c([N+](=O)[O-])c(=O)n(C)c1=O	21µM*	?	-23%	?	21µM*	0%
Cc1nn(-c2ccc(N3CCCC3)nn2)c(C)c1CCC(=O)N1CCN(c2ccccc2)CC1	·	·	1%	·	·	·
O=C(C[C@H]1C[C@H](C(=O)N2CCCCC2)[C@@]2(CCc3ccccc3)c3[nH]c4cc(-c5ccco5)ccc4c3CCN2C1=O)NCCN1CCOCC1	18µM*	?	?	?	23µM*	-2%
CC(C)N(C(=O)CSc1ccc(S(=O)(=O)N2CCCCC2)cn1)c1ccccc1	?	-10%	-11%	i	5.8µM*	-7%
O=C(NNC(=O)c1ccccc1O)c1ccc(Br)cc1	i	2.9µM*	-4%	i	-8%	-6%
Nc1nc2nc(-c3ccc(Cl)cc3)cc(C(F)(F)F)n2n1	i	13µM*	-12%	i	?	-4%
CCOC(=O)c1cc2nc(Nc3ccc(OC)cc3)sc2s1	i	?	-11%	i	4.6µM*	7%
SMILES	KB-3-1 tox	SW480 rerep	RGS4 inh	KB-V1 MDR tox	MCF10A rereplic	TSG101-PTAP inh
Cc1cccc(-c2nc3c4ccccc4nc(N4CCN(c5ccccc5F)CC4)n3n2)c1	·	·	31%	·	·	·
CCCC(C)c1nnc(NC(=O)C2CCCO2)s1 (configuration not stated)	i	21µM*	-36%	i	5.2µM*	-5%
O=c1c(N=Nc2ccc(O)cc2)c(-c2ccccc2)[nH]n1-c1ccc([N+](=O)[O-])cc1	i	?	-19%	?	1%	-5%
CNc1nc(Cl)nc(Nc2ccccc2)n1	?	-20%	15%[56.9 µM]	5.8µM*	?	-1%
Cc1cccc(Cn2c(=O)n(CCc3ccccc3)c(=O)c3c(C)c(C)sc32)c1	i	·	-3%	i	·	·
CC(C)Cn1c(N)c(C(=O)NCC2CCCO2)c2nc3ccccc3nc21 (configuration not stated)	i	?	-4%[11.4 µM]	?	2.1µM*	-8%
Cc1csc(NC(=O)CCCSc2nc3ccccc3s2)n1	i	-4%	-21%	?	18µM*	0%
COc1ccc(NC(=O)c2sc3nc4c(cc3c2N)CCCCCC4)cc1OC	i	·	-11%	i	·	·
CCOc1ccc(CNC(=O)CCCn2nc(C)c3sc4ccccc4c3c2=O)cc1	i	·	17%	i	·	·
CCC(C)Sc1ccc(-c2nc3ccc(C)cn3c2NCc2ccccc2)cc1OC (configuration not stated)	i	?	25%	?	6.5µM*	?
Cc1cc2nc(-c3ccc(SCc4ccccc4C#N)nc3)[nH]c2cc1C	i	?	-33%	21µM*	13%	-2%
CCOC(=O)COc1ccc(C)cc1C(=O)c1ccn2nc(-c3ccc(F)cc3)cc2n1	i	·	1%	i	·	·
COc1ccc(OC)c(/C=C/C(=O)Nc2ccc3c(c2)CCC3)c1	i	-3%	-32%	16µM*	13%	0%
CC[n+]1c(/C=C/N(C)c2ccccc2)n(-c2ccccc2)c2ccc(-c3nc4ccccc4s3)cc21	5.8µM*	16µM*	?	i	?	1%
O=C(N/N=C/c1cccnc1)c1cc(-c2ccccc2)nc2ccccc12	i	-2%	-12%	i	15%	0%
CC(=O)N(Cc1c(C)nn(-c2ccccc2)c1Cl)c1ccc(Cl)cc1	i	-5%	38%	?	14%	-2%
CSCCC(NS(=O)(=O)c1ccc(Cl)cc1)C(=O)OCc1cccc(Cl)c1 (configuration not stated)	i	?	-11%	?	?	-2%
COc1ccc(NC(=O)Nc2cnccn2)c(OC)c1	5.2µM*	-6%	11%	5.8µM*	-17%	0%
Cc1cccc(N2CCN(C(=O)N3CCOCC3)CC2)c1C	21µM*	16µM*	?	?	?	0%
COc1ccc(/C=C/c2cc(=O)c3cc(Cl)ccc3o2)cc1	i	?	-10%	?	21µM*	-4%
Nc1[nH]c(=O)nc2c1ncn2C1OC(CO)C(O)C1O (configuration not stated)	i	·	-18%	i	·	·

Assay outcomes deposited in PubChem BioAssay by National Center for Advancing Translational Sciences (NCATS).
